TDP1 cell noCPT: qHTS for Inhibitors of human tyrosyl-DNA phosphodiesterase 1 (TDP1): qHTS in cells in absence of CPT | DT40 Tdp1-/- hTDP1 cells, no CPT, ATP luminescence, 48 h | Potency, µM (top dose mostly 46.2 µM), without a hit: at the top dose activity change, negative = growth inhibition, actives largely listed as inhibitors | actives 15% (n = 420,000) | AID 686978, 2013; also: potency is read from the fitted curve at half-maximal effect; nearly all actives have a fitted effect of over 55% in size
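Stably hTDP1-transfected Tdp1-null chicken DT40 cells were treated with library compounds minus camptothecin and grown for at least 48 hr at 37 °C, after which cellular ATP was quantified by luminescence.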
IL1B secr inh: blocks inflammasome-driven IL-1 beta release; activity change, % at 57.5 µM; actives 4.7% (n = 360,000); THP-1 LPS/ATP IL-1B secretion, AlphaLISA, 16 h; hits give low values; in the data active = activity change below about -50%; inconclusive = mostly about -30% to -49%
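Secreted IL-1B measured by AlphaLISA bead assay after 16 h compound exposure of THP-1 cells; compounds (final up to 57.5 uM) added 1 h before LPS (250 ng/mL) and ATP (1.25 mM) stimulation; lower signal means less secretion.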
HT1080-NT tox: kills 2HG-producing HT-1080-NT fibrosarcoma cells; HT-1080-NT fibrosarcoma viability, CellTiter-Glo ATP luminescence, 48 h; AID 686970; Potency, µM (highest dose often 46.1 µM), inactives show at the top dose activity, negative = less viability, hits mostly cytotoxic; actives 1.6% (n = 360,000);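 also: NT is the 2HG producing partner of a matched IDH1 knockdown line; potency is read from the fitted curve at half-maximal effect; 0% = DMSO-treated cells and -100% = media-only wells without cells; nearly all actives have a fitted effect of over 55% in size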
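Compounds were tested in concentration-response format on HT-1080-NT cells for 48 hours at 37 degrees C. Cell viability came from CellTiter-Glo luminescence; curves were classified by r2, response magnitude and activity.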
ALOX12 inh: inhibitors of human 12S-lipoxygenase ALOX12; AID 1671190; Potency, µM (top dose mostly 108 µM), for the others: top-dose activity change, negative = inhibition, hits mostly inhibitors; purified 12hLO, xylenol orange hydroperoxide absorbance; actives 1.1% (n = 580,000); also: potency is read from the fitted curve at half-maximal effect
Target sequence (P18054 whole entry, looked up): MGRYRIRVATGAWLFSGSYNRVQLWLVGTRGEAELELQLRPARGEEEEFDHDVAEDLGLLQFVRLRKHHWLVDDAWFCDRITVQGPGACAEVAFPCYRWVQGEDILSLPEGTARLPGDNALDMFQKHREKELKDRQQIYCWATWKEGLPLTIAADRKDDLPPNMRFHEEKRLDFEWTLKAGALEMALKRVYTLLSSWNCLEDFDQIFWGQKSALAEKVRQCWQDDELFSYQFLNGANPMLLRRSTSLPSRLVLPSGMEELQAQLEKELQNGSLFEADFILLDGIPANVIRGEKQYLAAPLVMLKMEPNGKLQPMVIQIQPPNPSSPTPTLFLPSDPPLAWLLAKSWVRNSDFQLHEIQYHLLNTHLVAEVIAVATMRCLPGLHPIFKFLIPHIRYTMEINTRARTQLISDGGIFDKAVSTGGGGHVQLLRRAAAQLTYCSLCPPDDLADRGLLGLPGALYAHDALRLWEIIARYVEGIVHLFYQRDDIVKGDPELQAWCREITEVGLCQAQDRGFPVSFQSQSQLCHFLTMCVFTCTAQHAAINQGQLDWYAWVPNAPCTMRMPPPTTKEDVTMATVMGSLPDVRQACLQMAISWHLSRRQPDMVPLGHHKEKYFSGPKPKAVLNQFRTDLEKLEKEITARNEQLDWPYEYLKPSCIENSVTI
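Hydroperoxide product was detected by ferrous iron/xylenol orange as the 573 to 405 nm absorbance ratio. Arachidonic acid at 40 uM (final) was turned over for 30 min at room temperature by 150 nM human 12hLO, pH 7.0 Hepes buffer, after 15 min compound preincubation.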
HT1080 IDH1KD tx: HT-1080 IDH1 knockdown cell toxicity (counter line). HT-1080 IDH1 knockdown viability, ATP luminescence, 48 h. Potency, µM (doses to about 46.1 µM), for the others: at the highest dose activity, negative = toxicity, usual class: cytotoxic. actives 2% (n = 360,000). AID 686971;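 also: potency is read from the fitted curve at half-maximal effect; 0% = DMSO wells and -100% = cell-free medium wells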
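Viability of IDH1-knockdown HT-1080 fibrosarcoma cells was assessed by CellTiter-Glo after 48 h at 37 °C with titrated compound; concentration-effect curves were classified by fit quality and response size.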
TDP1 cell CPT: growth inhibition of DT40 Tdp1-/-;hTDP1 cells with camptothecin (screen for TDP1 inhibitors); chicken DT40 Tdp1-/-;hTDP1 cells + 20 nM CPT, ATP luminescence, 48 h; Potency, µM (top dose mostly 46.2 µM), for the others: at the top dose activity change, negative = growth inhibition, usual class: inhibitors; actives 12% (n = 420,000); AID 686979; also: potency is read from the fitted curve at half-maximal effect; nearly all actives have a fitted effect of over 55% in size
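Cell growth measured by CellTiter-Glo luminescence after a minimum 48 h, 37 C compound exposure with 20 nM CPT in Tdp1-knockout DT40 cells stably expressing hTDP1, seeded 400/well; qHTS titration format.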
* hit, by the source's call; ? = inconclusive; . = not tested or not shown; [ ] = remark or other dose. The entries come from a sample that favours hits as a whole. Unless noted, calls follow the shape of the dose curve; as a rule, active = well fitted curve in the direction sought with a large enough effect; inconclusive = small, poorly fitted or top-dose-only effect, or another doubt; inactive = no such curve, though single readings can be large; an effect the other way counts as inactive or inconclusive. Unless noted, % is scaled to controls: 0 for no effect and ±100 for the full control effect.

SMILES	TDP1 cell noCPT	IL1B secr inh	HT1080-NT tox	ALOX12 inh	HT1080 IDH1KD tx	TDP1 cell CPT
O=C(Nc1cc(Oc2ccc(Cl)cc2)cc([N+](=O)[O-])c1)c1ccco1	16µM*	-8	?	-24%	?	?
COc1ccccc1C(=O)COC(=O)CNS(=O)(=O)c1ccc(C)c(C)c1	-5%	5	5%	-10%	0%	8%
COC(=O)C1=C(C(=O)c2ccc(C)cc2)C(c2ccc(OC)cc2)n2nnnc2N1 (stereo not drawn)	.	.	.	-30%	.	.
COc1ccc(-c2nc(CC3CCN(C(=O)c4cc(C)n(C)n4)C3)no2)cc1 (stereo not drawn)	.	.	.	35%	.	.
COc1ccc(-c2noc(C(C)NC(=O)c3ccco3)n2)cc1 (stereo not drawn)	15µM*	.	.	-18%	.	18µM*
CCOC(=O)c1[nH]c2ccccc2c1NC(=O)C12CC3CC(CC(C3)C1)C2	.	.	.	-1%	.	.
COc1cc(CCN2C(=O)N[C@@H](CCc3ccccc3)C(C(C)=O)=C2C)cc(OC)c1OC	23µM*	-4	22%	.	12%	?
COc1ccccc1CNC(=O)Nn1cnc2ccccc21	.	.	.	7%	.	.
COc1ccc(Nc2nc(N)c(C(=O)c3ccc(F)cc3)s2)cc1	0.58µM*	-22	?	?	1.8µM*	0.73µM*
COc1ccccc1NC(=O)C1=C(C)Nc2nc(-c3ccco3)nn2C1c1ccccc1 (stereo not drawn)	?	.	.	-24%	.	?
COC(=O)c1cccc(COC(=O)c2ccc(C(C)=O)s2)c1	.	.	.	-17%	.	.
COc1cc2nc(C)sc2cc1SC	?	4	4%	0%	8%	?
O=C1[C@H]2[C@@H](c3ccc(Cl)cc3)N3C(=O)N(c4cccc(F)c4)C(=O)[C@@]3(Cc3ccc(Cl)cc3)[C@H]2C(=O)N1C1CCCCC1	16µM*	4	-1%	.	1%	?
CCOC(=O)C1=CCN(S(=O)(=O)c2ccccc2C)C1c1ccc(Cl)cc1 (stereo not drawn)	15µM*	8	?	-21%	?	?
Cc1nn(C)c(C)c1Nc1ccc(N2C(=O)C3C4C=CC(C4)C3C2=O)cc1[N+](=O)[O-] (stereo not drawn)	23µM*	44	17%	0%	-1%	?
O=C(NCCc1c[nH]c2ccccc12)C(=O)NCC1OCCN1S(=O)(=O)c1ccc(Cl)cc1 (stereo not drawn)	21µM*	7	0%	16%	1%	?
Cc1ccc(-c2cn3ccccc3n2)cc1C	.	.	.	7%	.	.
Cc1ccc2cc(CN(CCCN3CCOCC3)C(c3nnnn3Cc3ccco3)C(C)C)c(=O)[nH]c2c1C (stereo not drawn)	?	-9	0%	-16%	?	?
O=C(NN1C(=O)c2ccccc2NC1c1ccccn1)c1ccccc1 (stereo not drawn)	?	11	10%	4%	12%	16µM*
COc1ccc(/C=C/C(=O)C2(C)CCCCC2)cc1	.	.	.	-5%	.	.
COc1cccc(-c2ccc3ncnc(N4CCOCC4)c3c2)c1	26µM*	.	.	0%	.	15µM*
O=C(CC12CC3CC(CC(C3)C1)C2)Nc1ccccc1N1CCOCC1	10µM*	-5	-2%	-3%	-8%	?
COc1ccc(/C=C2\Sc3ccc(C(=O)NCC4CCCO4)cc3N(C)C2=O)cc1 (stereo not drawn)	-18%	7	?	-10%	-7%	?
C=CCn1c(SCC(=O)O)nc2sc(CC)cc2c1=O	-28%	6	16%	?	2%	5%
CN(C)c1ccc(C(c2ccc(N(C)C)cc2)c2ccc([N+](=O)[O-])cc2)cc1	?	-50*	-5%	-15%	10%	?
SMILES	TDP1 cell noCPT	IL1B secr inh	HT1080-NT tox	ALOX12 inh	HT1080 IDH1KD tx	TDP1 cell CPT
CN(C)Cc1nc2ccccc2c(=O)n1Cc1nc(-c2cc3ccccc3o2)cs1	18µM*	32	-13%	19%	?	?
O=C(CCn1ccn2nc3c(c2c1=O)CCCC3)NCc1ccc2c(c1)OCO2	.	.	.	4%	.	.
Cc1ccccc1-c1nnc(SCC(=O)Nc2ccc3c(c2)OC2(CCCCC2)O3)o1	.	.	.	7%	.	.
CC/C(=N\Nc1ccnc2cc(Cl)ccc12)c1ccc(O)cc1	?	-20	18µM*	?	16µM*	?
CCOc1ccccc1C1NC(=O)N(CC(=O)Nc2cccc(CC)c2)C2=C1C(=O)OC2 (stereo not drawn)	.	.	.	-4%	.	.
Cn1cnc2ccc([N+](=O)[O-])cc2c1=O	1%	24	-1%	-13%	2%	-8%
Cc1cc(C(=O)COC(=O)c2cc(O)c3ccccc3c2O)c(C)n1CC1CCCO1 (stereo not drawn)	?	30	-15%	.	-14%	16µM*
O=C(O)c1cc(-c2ccccc2)nn1Cc1ccccc1	-19%	.	.	-17%	.	7%
CC(C(=O)Nc1ccc2c(c1)OCCO2)N1Cc2ccccc2C1=O (stereo not drawn)	13%	-8	0%	-8%	3%	-12%
COc1ccccc1CN1CC2(C1)C(=O)N(CCCN1CCCC1=O)C(=O)[C@@H]1C[C@@H](O)CN12	.	.	.	-1%	.	.
CCCCC(c1nc2ccccc2[nH]1)n1c(-c2ccccc2)nc2ccccc21 (stereo not drawn)	-12%	0	15%	1%	-1%	-15%
Cc1cccc(-n2ncc(C(=O)N3CCN(C4CCCCC4)CC3)c2C2CCN(C(=O)OC(C)(C)C)CC2)c1	21µM*	.	.	-9%	.	16µM*
Cc1cccc(N2CCN(C(=O)c3ccc4c(c3)N(Cc3cccc(Cl)c3)C(=O)c3ccccc3S4=O)CC2C)c1 (stereo not drawn)	6.5µM*	.	.	-28%	.	5.8µM*
CCc1ccccc1Nc1ncnc2c1cnn2-c1ccc(Cl)cc1	?	.	.	?	.	16µM*
Cc1c(Cl)cccc1-n1ncc(C(=O)Nc2ccc(Br)cc2F)c1C1CCNCC1	5.2µM*	.	.	?	.	4.1µM*
COc1ccc(C(CCNCc2ccc(N(C)C)cc2)C(C)C)cc1 (stereo not drawn)	7.3µM*	-100*	18µM*	?	?	7.3µM*
Cc1nc([N+](=O)[O-])c(Br)n1Cc1ccccc1	6.5µM*	-10	?	211%	?	5.2µM*
O=C(NC1CCCCC1)C1CN(C(=O)c2ccccc2Br)CC12CCOCC2 (stereo not drawn)	.	.	.	40%	.	.

Screening data as filed in PubChem BioAssay.
